Most compounds without a hit are left out; they make up all but 2.8% or so of the library.
SENP7 inh = inhibitors of human SENP7 protease; Q9BQF6; recombinant SENP7, Z-RLRGG-aminoluciferin luminescence, 40 min; inhibition, % at 5 µM; actives 1.5% (n = 330,000); AID 434973;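 active = inhibition above about 50% at the single test dose, limit read from the data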;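 also: plate controls were DMSO with enzyme for no effect and no enzyme buffer wells for full effect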
SENP8 block-1 = blocks human SENP8 cleavage of Nedd8 substrate. Q96LD8. recombinant SENP8, Nedd8 substrate fluorescence. inhibition, % at 20 µM. actives 0.64% (n = 360,000). AID 602440; in the data active = inhibition mostly above about 40%, no sharp cut-off; inactive = mostly below about 27%
Target sequence (Q96LD8 whole entry, looked up): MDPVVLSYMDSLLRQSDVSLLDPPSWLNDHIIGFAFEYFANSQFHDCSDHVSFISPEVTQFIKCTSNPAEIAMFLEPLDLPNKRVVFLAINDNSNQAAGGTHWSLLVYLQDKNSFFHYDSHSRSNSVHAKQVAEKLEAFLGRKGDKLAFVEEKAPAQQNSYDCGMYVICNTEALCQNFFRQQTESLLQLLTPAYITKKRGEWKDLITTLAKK
HSP90 refold inh = HSP90 refolding inhibition in rabbit reticulocyte lysate | luciferase refolding luminescence, 3 h | actives 0.91% (n = 290,000) | inhibition, % at 5.6 µM;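 active = inhibition above the screen-wide mean plus 3 SD, computed separately per campaign, cut at about 16% in these data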;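 also: 0% = DMSO wells and 100% = 60 µM geldanamycin wells; inhibitors lower the luminescence because luciferase stays unfolded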
SENP8 block-2 = SENP8 protease inhibition. actives 1.2% (n = 330,000). Q96LD8. purified SENP8, Z-RLRGG-aminoluciferin cleavage, luminescence. AID 2540. inhibition, % at 10 µM; in the data active = inhibition above about 50%
SENP6 inh = blocks the human protease SENP6 | Recombinant SENP6 catalytic domain, aminoluciferin luminescence | inhibition, % at 10 µM | actives 1.8% (n = 330,000) | AID 2599;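 active = inhibition above about 50% at the single tested dose, limit read from the data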;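 also: plate controls were DMSO wells with enzyme for no effect and DMSO wells lacking enzyme for full effect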
SENP8 conf = human SENP8 inhibition, confirmed | shares compounds with SENP7 inh | Recombinant SENP8, Z-RLRGG-aminoluciferin luminescence, 60 min | inhibition, % at 12.5 µM | actives 40% (n = 6,200);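 active = mean inhibition across replicates above about 50%, limit read from the data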
SENP6 confirm = confirmation of human SENP6 protease inhibitors | actives 58% (n = 6,200) | recombinant SENP6, Z-RLRGG-aminoluciferin luminescence | inhibition, % at 12.5 µM | shares compounds with SENP7 inh | AID 488915
SENP7 confirm = human SENP7 inhibition, confirmed. AID 488917. shares compounds with SENP7 inh. actives 69% (n = 6,200). recombinant SENP7, Z-RLRGG-aminoluciferin luminescence, 40 min. inhibition, % at 12.5 µM
Casp3 select = inhibits human caspase-3 in SENP selectivity test; purified caspase-3, Z-DEVD-aminoluciferin luminescence, 60 min; shares compounds with SENP7 inh; actives 60% (n = 6,200); inhibition, % at 12.5 µM; AID 488918;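 active = mean inhibition above about 50%, limit read from the data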;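 also: plate controls were enzyme with DMSO for no effect and wells without caspase-3 for full effect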
Target sequence (P42574 28-227 limits assumed): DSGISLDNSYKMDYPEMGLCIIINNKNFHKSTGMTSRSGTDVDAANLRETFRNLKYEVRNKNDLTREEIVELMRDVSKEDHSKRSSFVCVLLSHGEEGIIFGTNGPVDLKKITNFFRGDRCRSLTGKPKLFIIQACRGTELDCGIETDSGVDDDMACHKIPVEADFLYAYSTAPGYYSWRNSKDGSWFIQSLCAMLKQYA
Luc interf = counter-screen for SENP inhibitors: luminescence interference; inhibition, % at 12.5 µM; Pre-incubated SENP8/Z-RLRGG-aminoluciferin, luciferase luminescence interference; actives 39% (n = 6,200); shares compounds with SENP7 inh;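 active = mean inhibition above about 50% when retested at one dose, limit read from the data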;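 also: plate controls were DMSO wells with completed reaction for no effect and substrate without enzyme for full effect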
Active calls of the source: *; nt = no result shown.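 The calls were made as follows, unless noted: active = mean inhibition above about 50% in the one-dose retest (limit read from the data); inactive = the rest.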

SMILES	SENP7 inh	SENP8 block-1	HSP90 refold inh	SENP8 block-2	SENP6 inh	SENP8 conf	SENP6 confirm	SENP7 confirm	Casp3 select	Luc interf
CCCSc1nc2c(cnn2-c2ccccc2)c(=O)n1N	36	6	4	22	31	nt	nt	nt	nt	nt
CCCN1CCC(N2CCN(c3ccc([N+](=O)[O-])cc3)CC2)CC1	6	24	-4	-4	-12	nt	nt	nt	nt	nt
C=CCn1c(CC(=O)Nc2ccc(C)cc2C)nnc1SCC(=O)N1CCOCC1	0	2	1	9	10	nt	nt	nt	nt	nt
CCc1ccc(N(CC(=O)NCC2CCCO2)C(=O)CCC(=O)Nc2nccs2)cc1 (stereo not given)	4	-3	-3	6	-1	nt	nt	nt	nt	nt
CCCc1cc(C(=O)N2CCCN(C)CC2)cs1	-10	7	-4	-1	-5	nt	nt	nt	nt	nt
N/C(=N\OC(=O)c1ccc(Br)cc1)c1ccncc1	62*	14	3	26	58*	35	40	71*	68*	49
COc1ccc(Nc2cccc(Cl)c2)c(C(=O)O)c1	7	-20	3	29	35	nt	nt	nt	nt	nt
Cc1ccsc1/C=N/Nc1nc2ccccc2[nH]1	nt	-259	6	nt	nt	nt	nt	nt	nt	nt
O=C(CSc1nc2ccccc2[nH]1)c1ccccc1F	47	3	0	33	57*	51*	44	81*	63*	62*
Cc1ccc(NC(=O)c2ccc([N+](=O)[O-])o2)cc1C	87*	16	2	61*	76*	81*	80*	94*	79*	80*
Cc1ccc(N/C=C/C(=O)c2ccccc2)cc1Br	83*	-153	11	45	63*	4	4	6	23	11
Cc1csc(-c2coc3cc(O)cc(C)c3c2=O)n1	4	6	-4	91*	95*	43	92*	98*	90*	27
O=[N+]([O-])c1ccccc1NCCNS(=O)(=O)c1ccc(Cl)cc1	-4	13	-4	2	-4	nt	nt	nt	nt	nt
C#Cc1ccc2c(c1)COc1c3ccccc3nn1-2	72*	-2	nt	93*	96*	76*	96*	101*	92*	52*
C[C@@]12CC(=O)NC1N(C(=O)c1cccc(C(F)(F)F)c1)C(c1ccccc1OC(=O)c1cccc(C(F)(F)F)c1)C2 (stereo not given in full)	4	14	-1	1	-26	nt	nt	nt	nt	nt
COCCNC(=S)N/N=C/c1ccccc1C(=O)O	5	10	3	-2	-10	nt	nt	nt	nt	nt
COc1ccc(S(=O)(=O)NC(C)C(=O)NCc2ccc3c(c2)OCO3)cc1OC (stereo not given)	3	6	-3	-10	-20	nt	nt	nt	nt	nt
CC1CCN(C2=C(NS(=O)(=O)c3ccc(Cl)cc3)C(=O)c3ccccc3C2=O)CC1	14	33	3	5	63*	4	6	6	10	0
O=C(O)CCN1C(=O)/C(=C\c2cccc(Oc3ccccc3)c2)SC1=S	62*	25	6	96*	97*	2	101*	104*	32	90*
O=C(Nc1ccc2c(c1)CCC2)c1cccc(OC(F)F)c1	75*	16	nt	68*	79*	61*	68*	91*	55*	69*
CCOc1ccc(C(=O)/C=C/c2ccc(SC)cc2)cc1	-13	-140	-2	-3	9	nt	nt	nt	nt	nt
Oc1ccccc1N1CCN(C(=S)NCCc2ccccc2)CC1	8	6	-2	3	-4	nt	nt	nt	nt	nt
COc1ccc2c(=O)c(-c3nc(C)cs3)coc2c1	96*	-41	5	91*	93*	-7	53*	84*	76*	57*
Cc1cc(C)nc(NC(=O)c2cc3ccccc3o2)n1	2	11	2	-7	-4	nt	nt	nt	nt	nt
Clc1cccc(-c2ccc(C=Nc3ccc(N4CCOCC4)cc3)o2)c1Cl	nt	14	7	nt	nt	nt	nt	nt	nt	nt
